The values that follow come from PubChem BioAssay (NCATS).

Test [1] can be described thus: Cell Viability - LYMP2-013 (AID 970).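 Further: cells exposed to compound for 24 h at 37 °C; nearly all actives have a fitted effect of over 55% in size.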 The note with it: LYMP2-013 lymphoblastoid cells viability; series mostly up to 92.2 µM. The method in brief: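 Acute toxicity was measured in human lymphoblastoid cells (2500/well) exposed to compound titrations for 24 hr, with ATP luminescence (CellTiter-Glo) as read-out and AC50 fitted by Hill equation.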
A short description of test [2]: Cell Viability - LYMP2-015 (AID 971). Further: nearly all actives have a fitted effect of over 55% in size. The note with it: LYMP2-015 lymphoblastoid cell viability; series mostly up to 92.2 µM. In a few lines:
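Acute toxicity was scored as a concentration-dependent drop in intracellular ATP in lymphoblastoid cells after 24 hr compound exposure in complete medium. Detection used CellTiter-Glo luciferase luminescence.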

Test [3] is described as follows: Cell Viability - LYMP2-017 (AID 972).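 Further: cells exposed to compound for 24 hours at 37 °C; nearly all actives have a fitted effect of over 55% in size.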 Conditions: LYMP2-017 lymphoblastoid cell viability; series mostly up to 92.2 µM. The method in brief: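 Steps: plate 2500 lymphoblastoid cells per well; incubate 5 hr at 37 C; add compound across a concentration series and incubate 24 hr at 37 C; add CellTiter-Glo and read luminescence after 30 min at room temperature; fit Hill curves for AC50.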

Test [4] can be described thus: Cell Viability - LYMP2-019 (AID 973).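 Further: cells exposed to compound for 24 h at 37 °C; nearly all actives have a fitted effect of over 55% in size.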 The note with it: LYMP2-019 lymphoblastoid cell line viability; series mostly up to 92.2 µM. The method in brief:
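Cells plated at 2500/well and allowed 5 hr at 37 C before compound addition. After 24 hr incubation, CellTiter-Glo reagent was added, plates sat 30 min at room temperature, and luminescence was recorded.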

Test [5] is described as follows: Cell Viability - LYMP2-021 (AID 974). The note with it: LYMP2-021 lymphoblastoid cells viability; series mostly up to 92.2 µM. The method in brief:
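Concentration-response cytotoxicity in a human lymphoblastoid line: 24 hr treatment at 37 C in complete culture medium, tetraoctylammonium bromide as positive control, luminescent ATP quantitation as viability measure.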

The nature of test [6]: Cell Viability - LYMP2-008 (AID 980).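 Further: cells exposed to compound for 24 h at 37 °C; nearly all actives have a fitted effect of over 60% in size.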 Conditions: LYMP2-008 lymphoblastoid cell viability, qHTS; series mostly up to 92.2 µM. In a few lines:
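Acute cytotoxicity is scored as concentration-dependent loss of cellular ATP in a human lymphoblastoid line after 24 hr treatment at 37 C. ATP is quantified by luciferase luminescence.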

The nature of test [7]: Cell Viability - LYMP2-010 (AID 981). The note with it: LYMP2-010 lymphoblastoid cell viability, qHTS; series mostly up to 92.2 µM. The method in brief: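 Acute toxicity is scored as a concentration-dependent loss of cellular ATP in human lymphoblastoid cells after 24 hr compound exposure in complete medium. Tetraoctylammonium bromide is the positive control.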
In test [8] the target is Muscarinic acetylcholine receptor M1 (Rattus norvegicus) (UniProt P08482). In words: qHTS Assay for Antagonists of Acetylcholine Muscarinic M1 Receptor: Kinetic Measurement of Intracellular Calcium Response (AID 943). Further: potency means the concentration at half of the fitted maximal effect; nearly all actives have a fitted effect of over 75% in size. The note with it: M1-expressing cells, kinetic intracellular calcium fluorescence; series mostly up to 35.3 µM. The method in brief: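 Intracellular calcium flux, recorded with Fluo-4 in a kinetic plate reader, served as signal; the response to carbachol at EC80 (100 nM final) was taken as maximal over minimal fluorescence after a 10 min compound pre-incubation in rat M1-CHO cells.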
Muscarinic acetylcholine receptor M1 (Rattus norvegicus), sequence (P08482 whole entry, looked up): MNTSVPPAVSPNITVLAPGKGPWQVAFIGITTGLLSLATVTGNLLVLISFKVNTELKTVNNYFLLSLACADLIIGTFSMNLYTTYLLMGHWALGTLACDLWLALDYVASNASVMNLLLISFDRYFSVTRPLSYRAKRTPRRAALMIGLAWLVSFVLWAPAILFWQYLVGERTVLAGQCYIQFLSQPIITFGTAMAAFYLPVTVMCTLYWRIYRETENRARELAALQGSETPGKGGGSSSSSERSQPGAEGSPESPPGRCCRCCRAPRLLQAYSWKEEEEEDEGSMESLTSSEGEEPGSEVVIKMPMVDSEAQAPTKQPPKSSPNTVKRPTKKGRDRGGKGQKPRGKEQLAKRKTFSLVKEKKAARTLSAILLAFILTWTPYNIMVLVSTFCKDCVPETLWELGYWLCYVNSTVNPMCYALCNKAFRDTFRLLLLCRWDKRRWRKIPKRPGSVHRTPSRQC

For test [9] the target is unchanged. The test can be described thus: qHTS Assay for Antagonists of Acetylcholine Muscarinic M1 Receptor: Measurement of IP-One Response (AID 944). Further: potency means the concentration at half of the fitted maximal effect; nearly all actives have a fitted effect of over 75% in size. Conditions: CHO-M1 cells, IP-One HTRF, antagonist mode; series mostly up to 46.1 µM. In a few lines:
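Steps: plate transfected CHO-M1 cells overnight; add test compound, 10 min; add carbachol (200 nM, EC80) in stimulation buffer with LiCl; incubate 30 min; add labelled IP1 tracer and anti-IP1 antibody in lysis buffer; read HTRF after 10 min.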

The target in test [10] is ATP-dependent 6-phosphofructokinase (Trypanosoma brucei brucei) (UniProt O15648). The test can be described thus: qHTS Assay to Find Inhibitors of T. brucei phosphofructokinase: hit validation (AID 492961).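 Further: luminescence reports ADP formed as PFK phosphorylates fructose-6-phosphate with ATP.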 The note with it: T. brucei PFK, ADP-Glo luminescence; series mostly up to 51.4 µM. The method in brief: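 Reaction: 0.1 M triethanolamine pH 8.0, 5 mM MgCl2, F6P 0.5 mM, ATP 0.1 mM, PFK 1.25 nM, 45 min RT. Read-out: ADP-Glo luminescence. Analysis: concentration-response fits, classed by r2 and efficacy.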
ATP-dependent 6-phosphofructokinase (Trypanosoma brucei brucei), sequence (O15648 whole entry, looked up): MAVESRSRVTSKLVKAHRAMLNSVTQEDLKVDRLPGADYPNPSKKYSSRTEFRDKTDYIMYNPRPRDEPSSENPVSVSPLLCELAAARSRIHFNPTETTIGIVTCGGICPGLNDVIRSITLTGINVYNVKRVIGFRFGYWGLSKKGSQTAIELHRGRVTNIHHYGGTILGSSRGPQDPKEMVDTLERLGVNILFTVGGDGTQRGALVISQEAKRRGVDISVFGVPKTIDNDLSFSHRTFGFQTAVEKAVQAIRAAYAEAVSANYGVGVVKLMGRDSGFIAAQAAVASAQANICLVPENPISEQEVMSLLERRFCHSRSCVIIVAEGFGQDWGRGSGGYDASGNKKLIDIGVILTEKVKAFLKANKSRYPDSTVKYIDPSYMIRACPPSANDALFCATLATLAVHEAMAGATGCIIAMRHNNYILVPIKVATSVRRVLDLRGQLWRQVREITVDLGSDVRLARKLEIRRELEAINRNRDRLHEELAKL

In the next test the test system is AS120. In words: qHTS profiling for inhibitors of Plasmodium falciparum proliferation (AID 504749). Further: nearly all actives have a fitted effect of over 60% in size. The note with it: P. falciparum in erythrocytes, SYBR Green DNA, 72 h; series mostly up to 28.7 µM. In a few lines: (§1)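 P. falciparum-infected erythrocytes (0.3% parasitemia, 2.5% hematocrit final) were exposed to compounds for 72 h at 37 C in 5% CO2, then lysed with SYBR Green buffer overnight at room temperature; parasite DNA fluorescence was normalized to artemisinin and DMSO controls.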

The next test deals with ATS189. The description is as above. The note with it: P. falciparum in erythrocytes, SYBR Green DNA, 72 h; series mostly up to 28.7 µM. The method in brief:
as §1

In another test the test system is CP185. Described as above. The note with it: P. falciparum in erythrocytes, SYBR Green DNA, 72 h; series mostly up to 28.7 µM. In a few lines:
as §1

The next test concerns CP247. Described as above. The note with it: P. falciparum in erythrocytes, SYBR Green DNA, 72 h; series mostly up to 28.7 µM. The method in brief:
as §1

A further test relates to DFO2036. The description is as above. The note with it: P. falciparum in erythrocytes, SYBR Green DNA, 72 h; series mostly up to 28.7 µM. In a few lines: as §1
Another test relates to P94_40. The test is described as above. Conditions: P. falciparum in erythrocytes, SYBR Green DNA, 72 h; series mostly up to 28.7 µM. The method in brief:
as §1

Another test concerns PC49. The description is as above. The note with it: P. falciparum in erythrocytes, SYBR Green DNA, 72 h; series mostly up to 28.7 µM. In a few lines: as §1
The subject of the next test is TAB109. The description is as above. Conditions: P. falciparum in erythrocytes, SYBR Green DNA, 72 h; series mostly up to 12.8 µM. In a few lines: as §1
For the next test, the system named is TAB113. The test is described as above. The note with it: P. falciparum in erythrocytes, SYBR Green DNA, 72 h; series mostly up to 28.7 µM. In a few lines: as §1
A further test relates to W2. The test is described as above. The note with it: P. falciparum in erythrocytes, SYBR Green DNA, 72 h; series mostly up to 12.8 µM. In a few lines: as §1

The structures appear in SMILES notation. Records with an inconclusive call do not appear. Activity calls are given as the source filed them. The call rests on the fitted dose curve; in most records, active means well fitted curve in the direction sought with a large enough effect; inconclusive means small, poorly fitted or top-dose-only effect, or another doubt; inactive means no such curve, though single readings can be large; an effect the other way counts as inactive or inconclusive.

For `C=CCc1ccc2c(c1)OCO2`, the Potency result in test [1], in [2], in test [3], in [4], in [5] and in [6] was “inactive” in each case. In addition, the Potency entry in [7] was “inactive”.

`O=C(OC1CCN(CCCl)CC1)C(c1ccccc1)c1ccccc1`: the values for the Potency in [8] and in [9] were 112 nM (active) and 562 nM (active), respectively.

`C[C@]12CC[C@H](O)CC1=CCC1C2CC[C@]2(C)C(=O)CC[C@@H]12` (stereo not given in full): the Potency entry (in test [10]; in the test with AS120; with ATS189; in the test with CP185; in the test with CP247; with DFO2036) was “inactive” throughout. For the same molecule, the Potency result in the test with P94_40, with PC49, with TAB109, in the test on TAB113 and with W2 was “inactive” in each case.
